According to PubChem BioAssay (NCI):
This is part of a sample that, as a whole, favours compounds with a hit. Of some 83,000 tested, about 20% had one in any assay.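 Assay: single dose, 48 h. Readout: percent growth (0 = no net growth; negative = cell death). Active: <10.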 Unmarked numbers belong to inactive results. Activity calls are given as the source filed them.

Experiments:
Experiment in all cases: NCI-60 one-dose screen, 48 h (100 = growth as untreated, 0 = no growth, -100 = all killed)
Conditions in all cases: 10 µM unless noted
NCI-H23 lung = tested on: NCI-H23 lung
NCI-H226 lung = tested on: NCI-H226 lung
NCI-H322M lung = tested on: NCI-H322M lung
HOP-62 NSCLC = tested on: HOP-62 NSCLC
NCI-H460 lung = tested on: NCI-H460 lung
HOP-92 NSCLC = tested on: HOP-92 NSCLC
NCI-H522 lung = tested on: NCI-H522 lung
A549/ATCC NSCLC = tested on: A549/ATCC NSCLC
786-0 renal = tested on: 786-0 renal
COLO 205 colon = tested on: COLO 205 colon

Row | Compound | growth (NCI-H23 lung) | growth (NCI-H226 lung) | growth (NCI-H322M lung) | growth (HOP-62 NSCLC) | growth (NCI-H460 lung) | growth (HOP-92 NSCLC) | growth (NCI-H522 lung) | growth (A549/ATCC NSCLC) | growth (786-0 renal) | growth (COLO 205 colon)
1 | COc1cc(CC(=O)n2ncc3ccc(N)cc32)cc(OC)c1OC | 91.4% | 94.9% | 88.5% | 94.8% | 102% | 99% | 85.6% | 98.9% | 97.5% | 109%
2 | NC(=NCCCOc1ccc(F)cc1)Nc1ccc(Cl)cc1 | 46% | 65.7% | 60.1% | 46.6% | 84.2% | 60.7% | 76.5% | 53% | 71.4% | -69.6% (active)
3 | COc1ccc(/C=C2\Oc3cc(OCCCN4CCCCC4)ccc3C2=O)cc1OC | 92.1% | 90% | 92.1% | 85.7% | 89% | 65.9% | 99.1% | 93.6% | 88.7% | 98.3%
4 | Cn1c(-c2c(N)n(CCCN3CCOCC3)c3nc(C#N)c(C#N)nc23)nc2ccccc21 | 93.2% | 89.7% | 78.1% | 76.4% | 106% | -6.11% (active) | 77.4% | 86.8% | 23.3% | 70%
5 | c1ccc(Cn2cnc3ccc(-c4nc(-c5ccc6c(c5)ncn6C5CCCCC5)cn5ccnc45)cc32)cc1 | -22.8% (active) | -63.1% (active) | 16% | -9.39% (active) | -20.3% (active) | -83.6% (active) | -35.2% (active) | -5.05% (active) | -19.4% (active) | -29.9% (active)
6 | CN1C(=O)NC(c2ccc3c(c2)OCO3)C=C1c1ccccc1 (stereo not given) | 96.3% | 103% | 92.4% | 91.3% | 97.6% | 93.9% | 80% | 91.1% | 83% | 107%
7 | COc1ccc2c(c1)oc1c(C)c3c(c(C)c12)C(=O)N(CCN1CCOCC1)C3=O | 101% | 96.4% | 90.9% | 101% | 101% | 106% | 29.8% | 90.8% | 102% | 109%
8 | Cc1cc(Cl)nc(N(CCNc2ccnc3cc(Cl)ccc23)Cc2ccccn2)n1 | 56.2% | 79.5% | 63.6% | 72.5% | 50.9% | 38% | 54.1% | 63.3% | 38.7% | 57.5%
9 | COc1cc2oc(-c3cccc(C(=O)Nc4ccccc4)c3)cc(=O)c2c(O)c1OC | 86.9% | 73.2% | 66.4% | 8.89% (active) | 33.7% | 5.28% (active) | 91.3% | 60.3% | 31.5% | 92.3%
10 | c1ccc2cc(Cn3c(-c4cccc5ccccc45)[n+](Cc4ccc5ccccc5c4)c4c5ccccc5c5ccccc5c43)ccc2c1 | -60.8% (active) | -66% (active) | -25% (active) | -85.1% (active) | -71.7% (active) | -52.3% (active) | -64.2% (active) | -71.7% (active) | -70% (active) | -84.9% (active)
11 | O=C(Nc1ccc(F)cc1)Nc1ccc(NC(=O)c2cc(Cl)nc3ccccc23)cc1 | 69.2% | 52.8% | 59.6% | 22.4% | 18.5% | 23.5% | 61.7% | 79.8% | 98.4% | 53.5%
12 | COc1cc2c(-c3cc4c(cc3CNCCc3ccc5c(c3)OCO5)OCO4)cccc2c(OC)c1O | 80.5% | 92.2% | 84.6% | 70.9% | 91.2% | 66.4% | 79.1% | 92.3% | 90.1% | 117%
13 | O=C(Nc1cccc(C(=O)N2CCc3ccc(Cl)cc32)c1)c1ccco1 | 62.4% | 60.2% | 65.2% | 42.4% | 15.8% | 74.1% | 17.8% | 38.3% | 40.5% | 27.5%
14 | O=C(CSc1nc2sc3c(c2c(=O)n1-c1ccc(Cl)cc1)CCCC3)Nc1nc(-c2cccc(Br)c2)cs1 | 56.9% | 64% | 87.8% | 90.7% | 94.7% | 107% | 69.8% | 70.4% | 91.5% | 85.1%
15 | Nc1c(C(=O)Nc2cccc3cnccc23)sc2nc3c(cc12)CN(Cc1ccccc1)CC3 | 99.9% | 92.5% | 96.9% | 98.7% | 109% | 96.4% | 97.2% | 107% | 109% | 112%
16 | O=C(CCN1CCCC1)Nc1ccc2c(NCCCc3ccccc3)c3ccccc3nc2c1 | 14.8% | 42.3% | 16.6% | 24.7% | -72.2% (active) | 21.5% | -49.9% (active) | 15.5% | 24.9% | -50.4% (active)
17 | O=C1Nc2cc(-c3ccc(NS(=O)(=O)c4ccccc4)cc3)ccc2/C1=C/c1ccc[nH]1 | 29.9% | 65.9% | 49.6% | 106% | 11.4% | 95.7% | 76.4% | 86.6% | 108% | 125%
18 | Cc1cc2nc3c4cc(C=O)ccc4n(CCN(C)C)c3nc2cc1C | 17.4% | -3.6% (active) | 21% | 7.67% (active) | 0.703% (active) | 27% | -9.47% (active) | 6.3% (active) | 27.5% | -15.9% (active)
19 | Cc1ccc(NS(=O)(=O)c2ccc(-c3cnc(C4CC4)o3)cc2)cc1C(F)(F)F | 72.8% | 77.9% | 88.7% | 60.7% | 55.8% | 83.3% | 39.9% | 55.2% | 85.5% | 67.5%
20 | C=C(C)[C@@H]1CC[C@]2(C(=O)N3CCN(C)CC3)CC[C@]3(C)[C@H](CC[C@@H]4[C@@]5(C)CC[C@H](OCCC#N)C(C)(C)[C@@H]5CC[C@]43C)[C@@H]12 | 100% | 89.4% | 103% | 108% | 98.7% | 93% | 95.4% | 80% | 22% | 50.3%
21 | COc1ccc(C(=O)c2nc3ccccc3n2CC(=O)c2ccc(Cl)cc2)cc1 | 30.9% | 37.5% | 84.8% | 42.4% | 68.7% | 54.4% | -22.3% (active) | 81.4% | 34.7% | 111%
22 | NS(=O)(=O)c1ccc(CCN2C(=O)c3cc(Cl)c(Cl)cc3C2=O)cc1 | 105% | 106% | 97.8% | 102% | 109% | 104% | 86.5% | 105% | 96.7% | 115%
23 | Cc1c(C(=O)NCCC(=O)NO)sc2ncnc(Nc3ccc(F)c(Cl)c3)c12 | 101% | 104% | 108% | 105% | 100% | 118% | 95.6% | 104% | 105% | 117%
24 | C=C1C(=O)O[C@H]2[C@H]1CC/C(COC(=O)NCc1c[nH]c3ccc(F)cc13)=C\CC[C@@]1(C)O[C@@H]21 | 48.4% | 4.11% (active) | 80.9% | 62.4% | 27.9% | -18.1% (active) | -75.2% (active) | 54.6% | -51.5% (active) | -59.1% (active)
25 | CCCCNC(=O)Oc1ccc(/C(=C(\C)c2ccccc2)c2ccc(OCCN3CCCCC3)cc2)cc1 | 67.9% | 86.8% | 75.3% | 77.9% | 40.5% | 68.1% | 73.1% | 57.8% | 27.1% | 14.3%
26 | O=C1Nc2ccc(F)cc2/C1=C\c1c(-c2ccccc2)nc2ccccn12 | 53.4% | 91.5% | 76.3% | 72.5% | 81.5% | 72.7% | 21.3% | 71.7% | 75.4% | 91.9%
27 | N=C(N)c1ccc(OCCCCCCCCCCOc2ccc(C(=N)N)cc2)cc1 | -69.5% (active) | -71.7% (active) | -99% (active) | -76.6% (active) | -88.6% (active) | -86.1% (active) | -75.8% (active) | -85.4% (active) | -89.8% (active) | -61.6% (active)
